High-throughput results (PubChem BioAssay)
An excerpt weighted towards active compounds, which were near 13% of everything screened.
CHOP inhibitor: blocks CHOP induction under ER stress; inhibition, % at 10 µM; hit rate 3.8% among 220,000; CHO-K1 CHOP-promoter luciferase, tunicamycin-induced, 15-18 h;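 active = compounds that reduced the stress-induced luciferase reporter signal by more than about 70% of percent inhibition, limit read from the data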
WT yeast gro inh: growth inhibition of WT yeast, mitochondrial fusion screen; mitochondrial fusion phenotypic screen, WT strain; inhibition, % at 10 µM; hit rate 2.1% among 190,000; in the data active = inhibition above about 58%; tested in S. cerevisiae
RAM inhibit: yeast RAM network inhibition; S. cerevisiae dse1pr::URA3 reporter, 5-FOA growth OD615, 2 d; analog-sensitive cbk1-as2 kinase mutant strain; inhibition, % at 50 µM; hit rate 1.8% among 190,000;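 active = inhibition above a set limit, 3 SD over mean compound inhibition, cut at about 8.4% in these data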;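 also: inhibition rescues growth on 5-FOA so higher OD means more RAM inhibition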
Lmaj promast: reduces viability of Leishmania major promastigotes; resazurin fluorescence viability; inhibition, % at 10 µM; hit rate 9% among 200,000; in the data active = inhibition above about 50%;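 also: promastigotes grown with compound for 44 hours at 28 °C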
Large screens that a line does not name were inactive.

COCCn1c(SCCCc2ccccc2)nc2c1c(=O)[nH]c(=O)n2C	none
O=c1c2ccccc2nc(SCc2cccc(F)c2)n1C1CCCC1	RAM inhibit 11
COc1ccccc1NS(=O)(=O)c1cc(NC(=O)c2ccco2)ccc1N1CCOCC1	Lmaj promast 99.8
CC1=C(C#N)CCC(=O)N1Cc1ccc(C)cc1	none
O=[N+]([O-])c1ccc(-c2ccc(/C=N/Nc3nc(N4CCCCC4)nc(N4CCCCC4)n3)o2)cc1	CHOP inhibitor 95.2
COc1cc(OC)c(N(C)S(=O)(=O)c2cccc(C(=O)OCC(=O)NCc3ccco3)c2)cc1Cl	Lmaj promast 53
O=C(COc1ccc(-c2ccccc2)cc1)N1CCCC1	none
O=C1Cc2ccccc2Sc2cc(OCCCN3CCCCC3)ccc21	Lmaj promast 100
OCCN1CCN(C(=S)c2ccc(Cl)c(Cl)c2)CC1	Lmaj promast 85
CCCCSc1nc2c(c(=O)[nH]c(=O)n2C)n1CCc1ccccc1	none (no result: CHOP inhibitor, RAM inhibit, Lmaj promast)
O=c1oc2ccccc2cc1N1CCOCC1	none
CCOC(=O)c1c(CSc2ccc(C)cc2)n(C)c2cc(Br)c(O)c(CN(C)C)c12	Lmaj promast 71
CCOC(=O)C1(Cc2ccccc2Cl)CCN(Cc2csc(C(C)=O)c2)CC1	Lmaj promast 90.3
C=CCNc1nc(-c2ccc([N+](=O)[O-])cc2)cs1	none
CCOC(=O)C1=C(C)NC(=O)NC1c1cn(-c2ccccc2)nc1-c1cccs1 (stereo not given)	none
O=C(c1ccco1)N1CCN(C(=O)c2cc(-c3ccccc3)nc3ccccc23)CC1	none
CN(C)c1ccc(-c2nc3n(n2)C(c2cccnc2)C2=C(CC(C)(C)CC2=O)N3)cc1 (stereo not given)	Lmaj promast 91.7
COc1ccc(-c2cc(C(=O)OCC(=O)N(C)C3CCS(=O)(=O)C3)c3ccccc3n2)cc1OC (stereo not given)	none
COc1ccccc1NC(=O)N1CCCC(c2nc3c(nnn3Cc3ccc(C)cc3)c(=O)[nH]2)C1 (stereo not given)	Lmaj promast 52.1
O=C(NCCN1CCc2ccccc2C1)C1CC(=O)N(C2CCCC2)C1 (stereo not given)	CHOP inhibitor 89
CC1(C)Cc2c(ccc3ccccc23)/C(=C/C#N)N1	CHOP inhibitor 71
COC(=O)CN(c1nc(C)c(Br)c(OC)n1)S(=O)(=O)c1ccc(C)cc1	Lmaj promast 88
N[C@@H](Cc1ccc(O)cc1)c1nnc([C@H](CC(=O)O)NC(=O)C2CCNCC2)o1	none
CCOC(=O)c1oc2ccc(S(=O)(=O)n3nc(-c4ccccc4)cc3N)cc2c1C	CHOP inhibitor 85, Lmaj promast 97
O=C(/C=C/c1ccc(Br)cc1)c1ccc(NC(=O)c2ccco2)cc1	Lmaj promast 88
COc1ccc(C(C[N+](=O)[O-])c2c(-c3ccccc3)cc3ccccn23)cc1OC (stereo not given)	CHOP inhibitor 81, Lmaj promast 100
O=S(=O)(c1ccc(F)cc1)N1CCN(Cc2ccccn2)CC1	none
CCS(=O)(=O)N1CCN(C2CCC(C)CC2)CC1 (stereo not given)	Lmaj promast 90
CC(CCc1ccccc1)NC(=O)CN1CCN(c2ccc(O)cc2)CC1 (stereo not given)	Lmaj promast 64
Cc1ccccc1Nc1nc(N)nc(CN2CCN(C(=O)c3ccccc3)CC2)n1	none
COc1cccc(-c2nc(C(N)=O)c3[nH]c(=O)n(-c4cccc(Cl)c4)c3n2)c1OC	RAM inhibit 11.1
O=C(N/N=C/c1ccccn1)c1cccc(S(=O)(=O)N2CCCC2)c1	none (no result: WT yeast gro inh, RAM inhibit, Lmaj promast)
Cc1ccc(Sc2nc3c(c(=O)[nH]c(=O)n3C)n2CCc2ccccc2)cc1	CHOP inhibitor 95
CCN1CCN(C(=O)CN(c2cccc(Br)c2)S(=O)(=O)c2ccccc2)CC1	Lmaj promast 98
CCCOC(=O)c1c(-c2ccccc2)nc(CC)c(C(=O)SCC)c1CCC	none (no result: WT yeast gro inh, RAM inhibit, Lmaj promast)
Cc1ccc(-c2nnn(CC(=O)N(CC3CCCO3)C(C(=O)NC3CCCC3)c3ccc(F)cc3)n2)o1 (stereo not given)	CHOP inhibitor 80
O=C(CCc1nnc(CCCCc2ccccc2)o1)N1CCC(N2CCCC2)CC1	none
CCn1ncc([N+](=O)[O-])c1C(=O)Nc1cc(C)on1	Lmaj promast 92.4
CC(C)(C)NS(=O)(=O)c1ccc2nc(NC(=O)Cc3cccs3)sc2c1	Lmaj promast 95.1
Cc1cccc(Cc2c(C)nc3c(C(=O)NCc4ccco4)cnn3c2C)c1	none
Brc1ccc(-c2nc(N/N=C/c3cccnc3)c3ccccc3n2)cc1	CHOP inhibitor 74
Cc1ccc(CN=c2c([N+](=O)[O-])nn(-c3ccc(Cl)cc3)n2O)cc1	none
O=C(NNC(=O)c1ccc(F)cc1F)c1ccc2c(c1)OCO2	none
Cc1ccc(NC(=S)NNC(=O)c2ccccc2O)c(C)c1	none
CCOC(=O)C1(Cc2cccc(OC)c2)CCN(Cc2ccc3c(c2)OCCO3)CC1	Lmaj promast 95.3
COc1ccccc1NC(=O)/C=C1\SCC(=O)N1C	Lmaj promast 100
CC(C)(C)N/N=C1\CC(c2ccccc2)Oc2ccccc21 (stereo not given)	CHOP inhibitor 73, WT yeast gro inh 62
CC(C)(C)CC(C)(C)NCC(O)COc1c(F)cc(Br)cc1F (stereo not given)	Lmaj promast 100.5
CCOC(=O)N1CCN(C(=O)c2cn(CC)c3ccc(S(=O)(=O)N4CCCCC4)cc3c2=O)CC1	none
Cc1cc(Br)ccc1OCC(=O)NNC(=O)Cc1ccccc1	none
CCOc1ccccc1OCC(=O)Nc1ccc(S(=O)(=O)N(C)C)cc1	WT yeast gro inh 69
CCC(SC1=NCCS1)C(=O)Nc1nnc(-c2ccccc2OC)s1 (stereo not given)	CHOP inhibitor 86.2
Clc1ccc(C(c2ccccc2)N2CCNCC2)cc1 (stereo not given)	none
COC(=O)c1cc(NC(=O)c2c(Cl)nc3sccn23)cc(C(=O)OC)c1	CHOP inhibitor 76
Cc1ccc(Cn2ccc(NC(=O)c3nn(C)cc3Cl)n2)cc1	none
CNC(=S)NNC(=O)c1sccc1OCc1ccc(Cl)cc1Cl	none
CCOC(=O)Cn1c2ccccc2c2nc(C)sc21	none
COc1ccc(S(=O)(=O)Nc2ccccc2OC)cc1C	none
O=c1cc2c(nn1Cc1ccc(Cl)cc1)-c1ccccc1CC2	CHOP inhibitor 88.1, WT yeast gro inh 59.5
COc1ccc2c(c1)C=C(CN1CCC(CO)(CCc3ccccc3)CC1)CO2	none
CC1CN(S(=O)(=O)c2ccc(C(=O)Nc3nnc(-c4ccco4)o3)cc2)CC(C)O1 (stereo not given)	none
O=Cc1ccccc1OCCOc1ccccc1C=O	Lmaj promast 72
CC(=O)c1ccc(-n2c(CCC(=O)O)ccc2-c2cccs2)cc1	RAM inhibit 9.7
Cc1ccc2ccc(C(Nc3ccccn3)c3ccccc3)c(O)c2n1 (stereo not given)	Lmaj promast 99.6
COC(=O)C1=CC(C(=O)c2cccs2)=NN(c2ccc(OC)cc2)C1C(=O)OC (stereo not given)	none
CC(CC(=O)Nc1ccc(Cl)c([N+](=O)[O-])c1)c1ccccc1 (stereo not given)	WT yeast gro inh 80
CC(C)CCNC(=O)c1ccc(-c2ccccc2)cc1	none
Cc1cc(C)cc(C(=O)Nc2ccc(NC(=O)Cc3ccccc3)cc2)c1	none
CCOC(=O)C1(CCCc2ccccc2)CCN(C(=O)c2ccoc2)CC1	none
